These results are taken from PubChem BioAssay (NCI).

The structures appear in SMILES notation. Compounds without any hit were thinned out: in the full panel of roughly 79,000, 15% have a hit. Values without a mark were called inactive. Calls of active or inactive are those of the source. No stated cut-off is given here; in the data, active means growth inhibition above about 70%; inactive means the rest.

The nature of assay [1]: NCI Yeast Anticancer Drug Screen. Data for the rad50 strain (AID 155).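 Further: 0% = growth of vehicle-only cultures of the same strain.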 The following applies: S. cerevisiae rad50 strain growth inhibition; at 50.0 µM; stronger effect = higher value. Put shortly: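 Compounds were tested on a yeast strain with an engineered DNA damage repair alteration; the reported value is growth inhibition normalised to vehicle treatment.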
A short description of assay [2]: NCI Yeast Anticancer Drug Screen. Data for the mec2-1 strain (AID 157). The following applies: S. cerevisiae mec2-1 strain, at 50.0 µM, stronger effect = higher value. In short, it runs like this: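 Strain: mec2-1 (DNA repair/cell cycle alteration). Compound exposure, then growth measured; inhibition expressed relative to vehicle.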
Assay [3] is described as follows: NCI Yeast Anticancer Drug Screen. Data for the sgs1 mgt1 strain (AID 161).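 Further: 0% = growth of cultures given vehicle only.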 Conditions: S. cerevisiae sgs1 mgt1 strain, at 50.0 µM, stronger effect = higher value. Put shortly:
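Genetically altered yeast, compound exposure, growth inhibition relative to vehicle.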

Assay [4] can be described thus: NCI Yeast Anticancer Drug Screen. Data for the cln2 rad14 strain (AID 165).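 Further: 0% = growth equal to vehicle treated cultures.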 The following applies: S. cerevisiae cln2 rad14 strain, at 50.0 µM, stronger effect = higher value. In short, it runs like this:
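Compounds are applied to the cln2 rad14 yeast strain, and growth is then compared with that of vehicle-treated cultures to give inhibition.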

Assay [5] is described as follows: NCI Yeast Anticancer Drug Screen. Data for the bub3 strain (AID 167). The following applies: S. cerevisiae bub3 mutant strain, at 50.0 µM, stronger effect = higher value. Put shortly: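 Growth of a checkpoint-deficient yeast mutant is measured after compound exposure. Values represent inhibition relative to vehicle.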
The nature of assay [6]: NCI Yeast Anticancer Drug Screen. Data for the mlh1 rad18 strain (AID 175). Conditions: S. cerevisiae mlh1 rad18 strain growth inhibition; at 50.0 µM; stronger effect = higher value. Put shortly: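 Read-out is yeast growth inhibition, calculated against vehicle-only controls. The compound was applied to a strain engineered with DNA damage repair alterations.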

As for `CCOCCOC(=O)c1ccc(C(C)C)cc1`, the growth inhibition in assay [1] was 4.9%; in assay [2], 1.75%; in assay [3] it was 7.8%; in assay [4], -12.8%; in assay [5], 5.25%; in assay [6], 3.5%.

On to `N#CC(C(=O)C(=O)Nc1cccc(C(F)(F)F)c1)c1cccc(Cl)c1` (stereo not given), for which the growth inhibition in assay [1] is 19.1%; in assay [2], 11.4%; in assay [3], 14.8%; in assay [4] it was 12.2%; in assay [5], 19.6%; in assay [6] it was 28.9%.

For `Cc1cc2c(C)nn(Cc3ccc(Cl)cc3)c2c(C#N)c1C`, the growth inhibition was 25.4% in assay [1]; -8.85% in assay [2]; 15.6% in assay [3]; 2.85% in assay [4]; 22.1% in assay [5]; 18.9% in assay [6].

Consider `O/N=C1\CCC2CCCCC12` (stereo not given), for which the growth inhibition in assay [1] was 27.5%; in assay [2] it was 14.5%; in assay [3], 2.55%; in assay [4] it was 19.1%; in assay [5], 1.05%; in assay [6], 24.9%.

On to `COC[C@H]1C(=O)NCC(=O)N2N=CCC[C@H]2C(=O)N(O)[C@H](C)C(=O)O[C@@H](C(C)C)[C@H](NC(=O)[C@@](C)(O)[C@]2(O)CC[C@@H](CC(C)C)[C@H](C)O2)C(=O)N2NCCC[C@@H]2C(=O)N1O`, for which the growth inhibition in assay [1] is 91.8% (active); in assay [2], 93.6% (active); in assay [3], 93.7% (active); in assay [4] it was 91.2% (active); in assay [5], 93.2% (active); in assay [6], 92.1% (active).

In the case of `CC1=NN(C(=O)c2ccc(Cl)cc2)C(=O)/C1=C/c1ccccc1O`, the growth inhibition in assay [1] is 4.25%; in assay [2], -14.4%; in assay [3], -28.9%; in assay [4] it was -7.55%; in assay [5], 12.3%; in assay [6], -18.8%.

For `CC#CC#C/C=C1/C=CC2(CC=CO2)O1` (stereo not given), the growth inhibition is 1.55% in assay [1]; 7.95% in assay [2]; 9.85% in assay [3]; 12.3% in assay [4]; 25.3% in assay [5]; 29.6% in assay [6].

As to `CN(C)c1ccc(N=Nc2cccc3ccoc23)cc1`, the growth inhibition in assay [1] is 11.6%; in assay [2], -23.6%; in assay [3] it was 9.9%; in assay [4], -28.3%; in assay [5] it was 14.9%; in assay [6], 14%.

With `COc1cc(C2C(Cl)C(=O)N2NC(=O)c2ccc(NC(C)=O)cc2)cc(Br)c1O` (stereo not given), the growth inhibition in assay [1] is -0.25%; in assay [2], -14.8%; in assay [3], -9.6%; in assay [4], -24.9%; in assay [5] it was -7.9%; in assay [6], -30.9%.

On to `COc1ccc(Nc2nc3ccccc3nc2C(=O)O)cc1OC`, for which the growth inhibition in assay [1] was -23.9%; in assay [2], 12.1%; in assay [3], -9.6%; in assay [4], 6.15%; in assay [5], 26.1%; in assay [6] it was -33.8%.

As for `CCCCCCCCCCC(CO)CCCCCCCC` (stereo not given), the growth inhibition was -14.8% in assay [1]; 8.85% in assay [2]; 5.85% in assay [3]; -1.55% in assay [4]; -9.45% in assay [5]; 4% in assay [6].

`CCC1SCC(C)(C)NC1=O` (stereo not given): the growth inhibition is 4.9% in assay [1]; 13.4% in assay [2]; -3.85% in assay [3]; -39.2% in assay [4]; 28.8% in assay [5]; 1.4% in assay [6].

In the case of `CCN(CC)C(=O)Cn1c2c(c3ccccc31)CCCC2`, the growth inhibition is 33.4% in assay [1]; -30.4% in assay [2]; 2.2% in assay [3]; 1.15% in assay [4]; -2.6% in assay [5]; -11.9% in assay [6].

Regarding `CSCCC(NC(C)=O)C(C)=O` (stereo not given), the growth inhibition in assay [1] is 5.75%; in assay [2], -9.35%; in assay [3], -3.55%; in assay [4], -21.3%; in assay [5], -7.15%; in assay [6], 7.9%.

Turning to `COc1ccc(NC(=O)Nc2ccc(Br)cc2)cc1`, the growth inhibition in assay [1] is -9.55%; in assay [2], 5.7%; in assay [3] it was -0.15%; in assay [4], -34%; in assay [5], -4.6%; in assay [6], -15.2%.

On to `CCN(CC)CCC1CC/C(=C\c2ccc(OC)cc2)C1=O` (stereo not given), for which the growth inhibition in assay [1] is 18.3%; in assay [2], -4.35%; in assay [3], 27.9%; in assay [4] it was 21.1%; in assay [5], -2.45%; in assay [6], 21.9%.

Consider `COc1cccc2c1C1(O)C2CCCC12OCCCO2` (stereo not given), for which the growth inhibition in assay [1] is -26.3%; in assay [2], -10.3%; in assay [3], -50%; in assay [4], 6.5%; in assay [5], -29.4%; in assay [6] it was -31.2%.

Take `N#C/C=C\c1ccc(Cl)cc1`: the growth inhibition in assay [1] was 2.6%; in assay [2], -4.5%; in assay [3] it was -30.4%; in assay [4] it was -10.8%; in assay [5], -11.8%; in assay [6], -3.05%.

In the case of `CN1CC2(CO)C(c3ccccn3)N(C)C(c3ccccn3)C(CO)(C1)C2O` (stereo not given), the growth inhibition in assay [1] is 2.5%; in assay [2] it was 16.4%; in assay [3], -10.7%; in assay [4], -6.2%; in assay [5] it was -0.6%; in assay [6] it was 10.8%.

With `COc1nc(NC2OCC(O)C(O)C2O)c(C(C)=O)c(=O)n1C` (stereo not given), the growth inhibition in assay [1] was 3.5%; in assay [2], -2.65%; in assay [3], 7.05%; in assay [4], -0.25%; in assay [5], -19.4%; in assay [6], -0.7%.
